Laboratory results from ChEMBL document CHEMBL4513216, “Probing the Open Global Health Chemical Diversity Library for Multistage-Active Starting Points for Next-Generation Antimalarials” (ACS Infect Dis, 2020).
About 8,600 (12%) of roughly 69,000 compounds showed an effect of 50% or more. For the sample, strong results were picked, then their nearest neighbours and some compounds at random.

Test system: Plasmodium berghei
Assay: Screen against P. berghei liver stage (PbLuc), transformed with Luciferase, at 10uM
Type: functional, HepG2
Details: tested at 10 uM

SMILES	INHIBITION
CCCNC(=O)COc1ccc(-c2ccccc2)nc1	-91.3%
Cc1nccc(-c2cccc(-c3ccn(CC4CCNC4)n3)c2)n1 (configuration not stated)	47.2%
COc1ccc2c(c1)OCC(CNC(=O)CCc1c(C)n[nH]c1C)C2 (configuration not stated)	35%
CCCNC(=O)C1CCN(CC(O)c2ccccc2C(F)(F)F)CC1 (configuration not stated)	-4.12%
CCn1ccc2ccnc(CC3CN(C(=O)c4cnco4)C3)c21	1.62%
Cc1nnsc1CN1C[C@@H]2CC[C@H]1CN(Cc1ccccc1)C2	46.4%
c1cnn(CC2CCCN2c2ncnc3ccsc23)c1 (configuration not stated)	57.8%
CCc1nccn1CCC(=O)N1CC(=O)N(c2ccccc2C)CC1C (configuration not stated)	49.9%
CNc1cc(C2CN(Cc3csc(C)n3)CCO2)nc(C)n1 (configuration not stated)	41.2%
COc1cccc(Cn2c(=O)n(C)c(=O)c3sccc32)c1	50.5%
c1cncc(CNCc2cccs2)c1	6.26%
O=C(O)c1ccnc(-c2ccnc(N3CCC4(CCO4)CC3)n2)c1	40.2%
COc1cccc(C2CCCN2Cc2nnnn2C2CC2)c1 (configuration not stated)	51.6%
CCN(CC)CCn1ccnc1-c1cccc(O)c1	-18.8%
Cc1noc(C)c1-c1ccc(C2CCCN2C(=O)c2cccnn2)nc1 (configuration not stated)	31.6%
Cc1nc(C2CCN(C(=O)c3cnc(N(C)C)nc3)CC2)c2sccn12	-4.82%
CN1[C@@H]2CC[C@H]1CN(C(=O)CCc1csc(N)n1)CC2	50.3%
COCCNc1cc(-c2ccccc2C(=O)O)c2cc[nH]c2n1	30.3%
O=C1CSC(c2ccc(O)c(Cl)c2)c2c(n(C3CCOCC3)[nH]c2=O)N1 (configuration not stated)	15%
CNC(=O)Cc1nc(CNc2ccc(SC)c(F)c2)cs1	80.7%
CCc1c(C)nc2n(c1=O)CC(C(=O)Nc1sccc1C(=O)OC)CS2 (configuration not stated)	-7.25%
O=C(NCc1ccc(C(=O)O)o1)c1ccc(F)cc1	51.1%
Cc1nc(CN2CCN(S(=O)(=O)N3CCCCC3)CC2)oc1C	19.4%
NC(=O)c1cc2c(nc1Oc1ccc(CN3CCCC3)cc1F)CCC2	67%
CC(C)[C@H](NS(C)(=O)=O)C(=O)NCc1cc(-c2ccccc2)n[nH]1	33.7%
Cc1ccc2c(c1)C(NC(=O)N(C)C)CC21CCN(C)CC1 (configuration not stated)	-24.1%

SMILES	INHIBITION
Cc1noc(-c2ccnc(N3CCC(N4CCCC4)CC3)c2)n1	48.5%
CNc1cnc(CC2COCCN(CCOc3ccccc3)C2)cn1 (configuration not stated)	39.7%
CC(=O)N1CCCC1c1nc(C)cc(-c2ccc(F)cc2)n1 (configuration not stated)	48.4%
CC(C)NC(=O)N1CCC[C@H]1C(=O)NCCCc1cnn(C)c1	-34.6%
CN1CC(=O)N(c2ccsc2)CC12CCN(S(C)(=O)=O)C2 (configuration not stated)	-12.2%
O=C(C1CCCC1)N1CCC(C(O)c2ccc(F)cc2)CC1 (configuration not stated)	31.7%
CC(C)C(c1cccnc1)N(C)C(=O)Cc1ccc(O)cc1 (configuration not stated)	-30%
CSc1nsc(NC(=O)N2CCc3ccccc3C2)n1	16.5%
CC(C)CN1CC(C(=O)NCc2cccnc2-n2cccn2)CC1=O (configuration not stated)	19.5%
CCN(C)c1ncnc2c1CCN(C(=O)Cc1ccccn1)CC2	34.4%
N[C@@H]1CCN(Cc2cccc(N3CCOCC3)c2)C[C@H]1O	58.6%
Cc1ccc(CC(=O)N2CC[C@@H]3CN(CCN(C)C)CCO[C@@H]3C2)cc1	47.8%
CC(C)(C)c1nccc(C2(c3ccccc3Cl)CCNCC2)n1	72.8%
C[C@@H]1CN(C(=O)CCN2CCCC2)CC[C@@]1(O)C1CCOCC1	25.4%
Cn1ccnc1CN1CCC2(CC1)CN(Cc1cccnc1)C(=O)CO2	57.4%
Cc1cccc(C(=O)N2CCCCC2c2nc3cc(F)ccc3[nH]2)n1 (configuration not stated)	39.1%
CCN(CC)CCNC(=O)CCc1c(C)nn(-c2ccccc2Br)c1C	6.55%
Cc1nc(-c2ccccc2)n(CC(=O)NC(C)C)n1	31.2%
CCc1nnc(CN(C)Cc2cccc(C(=O)Nc3ccnn3C)c2)o1	35%
Cc1ccc(N2CCCC(NCc3c(C)noc3C)C2)nn1 (configuration not stated)	-89%
Cn1nc(COc2cncnc2)c2c1CCN(Cc1ccccn1)C2	24.9%
CCN1CC[C@@]2(C(=O)N3CCOCC3)CCN(C(=O)NC)CC[C@@H]12	-19.6%
Cc1ncsc1CCC(=O)N(C)Cc1nc2ccccc2n1C	14.6%
CCOC1CCN(CCc2nc(-c3cccc(Cl)c3)no2)CC1	46.3%
O=C(c1ccco1)N1C[C@H]2CCCN(Cc3ccoc3)[C@H]2C1	44.3%
CCC1(O)CCCN(c2nc(C(C)(C)C)nc3c2cnn3C)C1 (configuration not stated)	48%

SMILES	INHIBITION
Cc1nc(C)c(S(=O)(=O)NC(=O)c2cccs2)s1	22.8%
CCCn1nc2c(cc1=O)CN(CCN1CCCC1=O)CC2	-7.35%
CN1C[C@@H]2CN(C(=O)NCc3cccc(F)c3)CCC[C@]2(C(=O)O)C1	-10.5%
COc1cc(N2CC[C@@H]3O[C@@H](c4ccncn4)C[C@H]3C2)ncn1	73.2%
CN1CC2(CCN(C(=O)c3ccc(-n4cccn4)cc3Cl)C2)OC1=O (configuration not stated)	32.5%
CCN(C(=O)Nc1nccs1)C(C)c1cccc(O)c1 (configuration not stated)	71.3%
c1nc(NCC2(N3CCOCC3)CCSC2)c2sccc2n1 (configuration not stated)	91.1%
O=C(c1csc(-c2ccccn2)n1)N1CCCC1Cn1cccn1 (configuration not stated)	38.8%
OC1(Cn2ccnc2)CCN(C[C@]2(O)CCCN3CCCC[C@@H]32)CC1	28.8%
CN(Cc1cc(=O)c(O)co1)C1CCCN(c2ccccc2)C1 (configuration not stated)	7.93%
CCc1nc(N)sc1C(=O)N1CCCC(CCc2ccccc2C)C1 (configuration not stated)	55.3%
CCc1nnc2n1CCN(C(=O)C(C)Oc1ccc(C#N)cc1)C2 (configuration not stated)	-48.3%
CC(C)OCCC(=O)NCCC(=O)N1CCN(c2ccccn2)CC1	14.2%
Cc1cccc(CN2C(=O)CCC23CCN(C(=O)NC(C)C)CC3)n1	-40.5%
CC(C)Cc1nnc2sc(-c3cc(C(C)C)n[nH]3)nn12	46.6%
Cc1ccc(C(=O)NCc2cccnc2-n2cncn2)cc1S(C)(=O)=O	17.2%
Cc1nccc(C(=O)N2CCCN(Cc3nccn3C(C)C)CC2)n1	29.3%
Cc1ccc(NCc2ncc(C(C)(C)C)o2)c(Cl)c1	-26.2%
CC(C)NC(=O)[C@H]1C[C@H]2CN(C(=O)NCc3ccccc3)C[C@@H]1O2	-43.8%
O=C(CCn1cc(Cl)cn1)N1C[C@H]2CC[C@@H](C1)N(Cc1ccccn1)C2	-29.1%
CC(C)c1nc(CN(C)Cc2ccc(O)c(C(=O)O)c2)cs1	-14.1%
COCCC(=O)N1C[C@H]2CN(Cc3cccc(C)n3)C(=O)[C@H]2C1	26.6%
COCCN1C[C@@H]2CC[C@H]1CN(CC(=O)Nc1ccn(C)n1)C2	21.2%
CCn1ncnc1CN1CCC(CNC(=O)c2cccc(C)n2)C1 (configuration not stated)	15.4%
COc1cc(C)c(NC(=O)CCn2cccc2)cc1OC	-23.2%
c1ccc(C(Cn2cccn2)Nc2cnccn2)cc1 (configuration not stated)	31.2%

SMILES	INHIBITION
Cc1ccc(CN2CCC3(CCC(C(=O)N(C)C)O3)CC2)o1 (configuration not stated)	-7.28%
CC(OCC(F)(F)F)C(=O)N1CCCC1 (configuration not stated)	-1.37%
NCC1CCC(c2c(C(N)=O)sc3ccccc23)CC1 (configuration not stated)	14.6%
O=C(c1ccco1)N1CCC2(CCC(=O)N2Cc2ccccc2)CC1	33.4%
Cc1nc2c(c(NCCNC(=O)C(C)C)n1)Cc1ccccc1OC2	-0.55%
CCOC1CCN(C(=O)NCCN(C)C(=O)OC(C)(C)C)CC1	58.2%
CS(=O)(=O)CCC(=O)Nc1nccn1Cc1ccccc1Cl	53.5%
CCC(CO)N(Cc1cccs1)C(=O)CSC (configuration not stated)	-36.3%
Fc1ccccc1CN(CCCn1ccnc1)CC1CCOC1 (configuration not stated)	1.62%
CN(c1cccnn1)C1CCN(C(=O)Cc2c[nH]c3ccccc23)CC1	36.1%
CNC(=O)[C@@H](C1CCCCC1)N1CCC[C@H]1C(=O)NCCN1CCCC1	0.112%
CCOCC1CN(C(=O)Cc2ccccn2)Cc2cn(C)nc21 (configuration not stated)	51.2%
CN(C)CC1CN(Cc2coc(-c3ccccc3Cl)n2)CCO1 (configuration not stated)	25.3%
CCOc1ccc(C(=O)NC2CCN(c3ncccn3)CC2)cc1C	34.2%
CC1CN(C)CCN1CC(=O)NCCOc1ccc(Cl)cc1 (configuration not stated)	35.95%
Cc1ccc(C(C)N(C)Cc2nc3c(cnn3C)c(=O)[nH]2)cc1 (configuration not stated)	52.1%
Cc1ncsc1C(=O)NCCc1cccs1	-25.667%
Cc1ccc(C(=O)N2CCN3C[C@H](Oc4cccnc4)C[C@H]3C2)cn1	39.3%
CN1CCN(Cc2cnc3n2CCN(C(=O)c2ccccn2)C3)CC1	40.4%
Cc1noc(C)c1C1CCCN1C(=O)c1cn2ccsc2n1 (configuration not stated)	12.9%
CNC(=O)[C@H]1CO[C@H]2CCN(Cc3ccc4ccccc4n3)C[C@H]2C1	50%
Cc1ccc(C(=O)NCc2cc(F)ccc2N2CCCN(C)CC2)o1	42.1%
CSc1ccc(CN(CCO)C(=O)CCNC(C)=O)cc1	18.4%
Cc1nc(C)c(Cn2ccnc2-c2cc(CN(C)C)cs2)s1	30.9%
